# Source: PubChem BioAssay (National Center for Advancing Translational Sciences (NCATS))
# This excerpt belongs to a sample that is enriched for hits.
# FBPA Giardia inh: Giardia lamblia aldolase inhibition; 290,000 compounds, 0.71% hits; Potency, µM (series often up to 59.6 µM), for the others: at the highest dose activity, negative = inhibition, most hits filed as inhibitors; AID 2451; A8B2U2; purified Giardia FBPA; further: potency means the concentration at half of the fitted maximal effect; on the % scale 0 is the no-effect control and ±100 the full control effect; nearly all actives have a fitted effect of over 55% in size
# Target sequence (A8B2U2 whole entry, looked up): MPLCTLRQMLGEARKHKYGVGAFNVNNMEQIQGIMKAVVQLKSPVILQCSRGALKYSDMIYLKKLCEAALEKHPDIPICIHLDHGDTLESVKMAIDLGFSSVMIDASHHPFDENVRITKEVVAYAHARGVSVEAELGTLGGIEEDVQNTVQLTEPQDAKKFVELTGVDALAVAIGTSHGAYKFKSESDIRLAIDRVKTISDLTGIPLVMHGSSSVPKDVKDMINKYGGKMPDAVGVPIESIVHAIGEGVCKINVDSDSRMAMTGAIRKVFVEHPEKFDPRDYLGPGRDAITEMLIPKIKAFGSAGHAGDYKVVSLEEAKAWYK
#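 Giardia FBPA (40 nM reagent) was preincubated 10 min at RT with compound (up to 57.5 uM final), then substrate plus GAPDH/TPI/NAD/arsenate coupling system with diaphorase/resazurin was added; resorufin fluorescence (525/598 nm) was read after 20 min.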
# LmPK inhibitor: inhibitors of Leishmania mexicana pyruvate kinase; Q27686; purified LmPK, Kinase-Glo ATP luminescence, 1 h; Potency, µM (highest dose often 57.5 µM), inactives show at the top dose activity change, negative = inhibition, hits mostly inhibitors; 290,000 compounds, 0.37% hits; further: potency means the concentration at half of the fitted maximal effect; on the % scale 0 is the no-effect control and ±100 the full control effect
#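 Purified LmPK (0.1 nM) with 0.5 mM PEP and 0.1 mM ADP in imidazole buffer pH 7.2 with MgCl2/KCl, 1 h at room temperature. ATP formed was read by luciferase luminescence and normalized to no-enzyme and uninhibited controls.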
# Sm TGR block: inhibitors of Schistosoma mansoni thioredoxin glutathione reductase | Q962Y6 | purified TGR, DTNB reduction, TNB absorbance 405 nm | Potency, µM (highest dose often 114 µM), without a hit: at the highest dose activity change, negative = inhibition, actives largely listed as inhibitors | 360,000 compounds, 3% hits | AID 485364; further: potency means the concentration at half of the fitted maximal effect; on the % scale 0 is the no-effect control and ±100 the full control effect; nearly all actives have a fitted effect of over 60% in size
#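 First, TGR (20 nM dispensed) and NADPH were mixed with compound. Second, a 15 min room-temperature incubation followed. Third, further NADPH and then DTNB were added to start the reaction. Finally, TNB absorbance was monitored kinetically.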
# TbPYK inhibitor: blocks Trypanosoma brucei pyruvate kinase; Q57TT1; TbPYK enzyme, Kinase-Glo Plus ATP luminescence, 45 min; Potency, µM (top dose mostly 76.8 µM), without a hit: at the highest dose activity, negative = inhibition, hits mostly inhibitors; 410,000 compounds, 0.12% hits; further: potency means the concentration at half of the fitted maximal effect; on the % scale 0 is the no-effect control and ±100 the full control effect; nearly all actives have a fitted effect of over 50% in size
#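 Quantitative HTS: titrated library compounds versus trypanosomal pyruvate kinase in TEA buffer (pH 7.2) containing KCl, MgCl2, BSA and Tween-20. Reactions were initiated with ADP, 130 uM final. Kinase-Glo Plus luminescence was read after 45 min at RT.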
# Cycloheximide cs: counter-screen hit for Shiga toxin inhibitors, cycloheximide; cell reporter, cycloheximide protein synthesis inhibition counterscreen; max response, %; 300,000 compounds, 12% hits; AID 2314; in the data active means max response mostly above about 13%, no sharp cut-off; inactive means mostly below about 14%; further: read at 38.3 µM for the half of the compounds with a filed dose; 0% is about no effect
# Shiga inhibitor: Shiga toxin inhibition | 290,000 compounds, 9.2% hits | inhibition, % at 38.7 µM | Vero cells, Shiga toxin protein synthesis inhibition reporter; in the data active means inhibition mostly above about 28%, no sharp cut-off; inactive means mostly below about 43%; further: 0% is about no effect
# Starred values were filed as active, the others as inactive; ? = inconclusive; · = no result given; [ ] = another dose, or the depositor's remark. Unless noted, the call rests on the fitted dose curve; in most records, active means well fitted curve in the direction sought with a large enough effect; inconclusive means small, poorly fitted or top-dose-only effect, or another doubt; inactive means no such curve, though single readings can be large; an effect the other way counts as inactive or inconclusive.
SMILES,FBPA Giardia inh,LmPK inhibitor,Sm TGR block,TbPYK inhibitor,Cycloheximide cs,Shiga inhibitor
O=C(/C=C/c1c(Cl)cccc1Cl)n1cccn1,1%,-10%,18µM*,3%,9.8*,14
Cn1cccc1/C=N/n1c(-c2ccccc2)n[nH]c1=S,-13%,7.9µM*,6%,?,-1,-2
C=CCn1c(-c2cccc(OC)c2)n[nH]c1=S,-16%,-18%,-5%,?,-1,-11
COc1ccc2c(c1)sc1ncc(C(=O)NCc3ccc(OC(C)C)cc3)c(=O)n12,·,·,8%,-3%,·,·
CC1CCN(CCCn2c(=S)[nH]c3c(sc4ccc([N+](=O)[O-])cc43)c2=O)CC1,-20%,5%,-1%,-8%,-2,-17
COc1cc(SC)ccc1C(=O)N(C)CC(=O)Nc1cccc2ccccc12,·,·,-21%,-1%,·,·
COc1cc(C=C2CN(C)C(=O)C2=O)ccc1O,·,·,·,-19%,·,·
CCN(CC)CCN(Cc1cc2cc3c(cc2[nH]c1=O)OCCO3)C(=S)NCCCN(C)C,-8%,9%,?,-16%,-4,·
O=C(CSc1ncn[nH]1)Nc1ccc2c(c1)CCC2,0%,2%,3%,-11%,20*,-14
O=C(c1ccc(CS(=O)(=O)c2c(Cl)cccc2Cl)o1)N1CCCC1,-2%,9%,35µM*,-4%,-3,4
Cc1cc(C(=O)N/N=C/c2cccnc2)c(C)o1,3%,-11%,3%,-18%,16*,8
Cn1cc(C(=O)Nc2ccc(F)c(Cl)c2)cn1,-9%,-4%,2%,5%,10,43
COc1cccc(NCc2cc(=O)oc3cc(-c4ccccc4)c(O)cc23)c1,4%,-3%,-11%,-5%,27*,62*
Cc1cc(NC(=O)Cc2ccc(Br)cc2)no1,-9%,3%,14%,-9%,5,18
O=C(c1ccco1)[C@@H]1[C@@H]2C(=O)N(c3ccc(F)cc3)C(=O)[C@@H]2[C@H]2C=Cc3ccccc3N21,?,-7%,-33%,-10%,9,23
NCCN,·,·,·,-7%,·,·
CN(C)c1ccc(/C=C/c2nc(-c3ccccc3O)n(-c3ccccc3)n2)cc1,·,·,-1%,-3%,·,·
CCOC(=O)c1ccccc1NC(=O)N1CCC(N2CCN(Cc3ccccc3)C(=O)C2=O)CC1,·,·,0%,-4%,·,·
NC(=O)c1ccc(NC(=O)c2cnc3ccccc3n2)cc1,0%,-4%,0%,1%,37*,80*
c1ccc(-c2nc3c4ccccc4ccn3c2Cc2ccsc2)cc1,·,·,·,2%,·,·
O=C(Nc1ccc2oc(-c3cccc4ccccc34)nc2c1)c1ncn[nH]1,1%,1%,-26%,6%,18*,27
COc1ccc(OC)c(NC(=O)Cn2cc(C(=O)c3ccc(Cl)cc3)c(=O)c3cc(OC)ccc32)c1,·,·,-14%,-4%,·,·
CC(C)(C)OC(=O)N1CCC(c2c(C(=O)N3CCN(Cc4ccccc4)CC3)cnn2-c2cccc(Cl)c2)CC1,·,·,-9%,1%,·,·
Cc1ccc(NC(=O)COc2ccc(Br)cc2C)cc1,1%,-3%,8%,5%,70*,91*
Cc1cccc(CN2C(=O)N/C(=C/c3ccc(C)s3)C2=O)c1,0%,7%,-34%,?,23*,47
SMILES,FBPA Giardia inh,LmPK inhibitor,Sm TGR block,TbPYK inhibitor,Cycloheximide cs,Shiga inhibitor
Cc1cc(NCc2ccccn2)nc2ccccc12,-1%,2%,-4%,2%,21*,7
O=C(O)c1ccc2c(c1)C(=O)N([C@H](Cc1c3ccccc3cc3ccccc13)C(=O)O)C2=O,9%,·,2%,·,-1,1
COc1ccc2c(c1)[C@H]1[C@H](CO2)[C@H](c2ccccc2)[C@]2(C)C(=O)N(Cc3ccc(C)cc3)CC(=O)N12,·,·,·,-1%,·,·
COc1ccc(NC(=O)O/N=C/c2ccc(N(C)C)cc2)cc1,-19%,-1%,1%,-2%,33*,57*
COc1ccc(C(=O)O/N=C(\N)c2ccc(Br)cc2)cc1,25%,0%,3%,-12%,62*,82*
Nc1cccn2c(-c3ccc(Cl)c(Cl)c3)cnc12,-25%,6%,-21%,-8%,74*,92*
CCCC#Cc1cnc2c(c1)C(=O)N([C@H](C)CO)C[C@@H](C)[C@H](CN(C)S(=O)(=O)c1cccc(OC)c1)O2,·,·,·,-1%,·,·
O=C(Nc1ccc2oc(-c3cccnc3)nc2c1)c1ccc(Br)o1,-25%,-1%,28µM*,-5%,-4,-6
CCc1ccc(S(=O)(=O)Nc2ccc(O)c3ccccc23)cc1,-16%,?,10µM*,-2%,-3,-3
Cc1ccc(OCC(=O)Nc2ccc(F)cc2)cc1,2%,5%,3%,-13%,47*,40*
Cc1ccc(NC(=O)CN(C)Cc2c(O)ccc3ccccc23)cc1,0%,3%,0.32µM*,41%,-6,17
O=C(NNc1ccccc1[N+](=O)[O-])Nc1ccc(Cl)c(Cl)c1,-25%,-1%,-7%,2%,17,16*
C[C@H]1CN([C@@H](C)CO)C(=O)CCCn2nncc2CO[C@H]1CN(C)C(=O)Nc1ccnc(N2CCOCC2)c1,·,·,·,-7%,·,·
O=C(O)CSC1CC(=O)N(c2ccc(F)cc2)C1=O (centres undefined),·,·,·,-9%,·,·
COc1ccc(Oc2c(C(F)(F)F)oc3c(CN4CCCC(C)C4)c(O)ccc3c2=O)cc1 (centres undefined),·,·,-25%,4%,·,·
Cc1ccc(C)c(C(=O)CSc2nc3ccccc3c(=O)[nH]2)c1,-1%,0%,-2%[57.1 µM],-9%,-2,-1
Cc1ccc(Nc2nc(-c3ccccc3)cs2)nc1,1%,-5%,4%,1%,27*,36
Fc1ccc(CN2CCN(c3ncccn3)CC2)cc1,-23%,-11%,3%,21%,-2,-13
CCC(=O)N/C(=N/c1nc(C)cc(C)n1)Nc1ccccc1,9%,0%,12%,4%,5,-12
O=C(Nc1ccsc1C(=O)O)c1ccc(Cl)cc1,3%,-10%,-20%,-4%,27*,85*
COc1ccc2cc(-c3csc(-c4cccnc4)n3)ccc2c1,1%,-5%,-18%,-2%,26*,74
CCOC(=O)c1ccc(NC(=O)Nc2nc3ccccc3s2)cc1,·,·,·,-10%,·,·
Cc1ccc2nc(N3CCOCC3)c(C=O)cc2c1,-2%,0%,2%,1%,26*,36
CCc1ccc(/C(C)=N/NC(=O)c2ccccn2)cc1,-6%,-1%,-10%,1%,21*,46
Cc1c(C(=O)N2CCc3ccccc3C2)sc2nc(-c3ccccc3)cn12,-4%,3%,-3%,1%,27*,45*
